The record followed here is PubChem BioAssay AID488857 (Sanford-Burnham Center for Chemical Genomics, 2010).

For orientation: inhibition means the change of the read-out against control, counted positive when it falls.

SMILES strings stand for the structures. About 560 (40%) of roughly 1,400 compounds were called active. So high a share suggests a set chosen from earlier hits. The list shows a part of the results. Unmarked numbers belong to inactive results.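 How the source made its calls: active means mean inhibition over duplicate tests at 10 µM above 50%; inactive means the rest.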

The test can be described thus: ASC/caspase-1 reporter retest in S. cerevisiae at one dose, specificity check for NALP1 project (AID 488857). To be noted: S. cerevisiae ASC/Caspase-1, beta-galactosidase luminescence, 24 h; at 10 µM; hits give high values.
On to `COc1ccc(Cl)cc1C(=O)O/N=C(\N)c1ccc(Cl)cc1`, for which the inhibition is 43.9%.
On to `COc1ccc(NC(=S)SC)cc1OC`, for which the inhibition is 60.2% (active).
To `O=C(O)Cn1nc(-c2ccccc2)oc1=O` belongs 20.1%; to `CNC(=O)C(NC(=O)c1ccccc1)=C(C)C`, 38.2%.
As for `CCC(C)NCCOc1cccc(Br)c1` (centres undefined), the inhibition is 39.6%.
Regarding `CCCCCCOc1ccc(-c2ccc(C#N)cn2)cc1`, the inhibition was 37.6%.
`O=c1c(F)cn(C2CCCO2)c(=O)n1Cc1c(F)cccc1Cl` (centres undefined): the inhibition was 33.2%.
The value for `Cn1c(=O)n(CCCOc2ccc(Cl)cc2)c2ccccc21` was 46.1%; that for `COC(=O)c1ccc(NC(=O)c2ccccc2N(C)S(=O)(=O)c2ccccc2)cc1` was 55.2% (active); that for `CCN(CC)CCCOc1ccc(Cl)c(Cl)c1` was 39.4%.
The value for `O=C(Nc1cccc(N=Cc2cc(Br)cc(Br)c2O)c1)c1ccco1` was 57% (active); that for `O=C(O)c1ccc(S(=O)(=O)/N=C2\C=C(Nc3ccccc3F)C(=O)c3ccccc32)cc1` was 100% (active); that for `CCCCCCCCCCCCCCCC[n+]1cccc(C(=O)N(CC)CC)c1` was 93.2% (active).
With `COc1ccc(CNCC(O)(c2ccccc2)c2ccc(Cl)cc2)cc1` (centres undefined), the inhibition is 60% (active).
On to `Cc1cccc(Oc2nc(CN3CCOCC3)nc3sc4c(c23)CCCC4)c1`, for which the inhibition was 75.2% (active).
To `O=C(c1ccc(Br)o1)N(c1ccccn1)C1CCCCC1` belongs 33.8%; to `O=C(Cc1ccc(-n2c(=O)[nH]c3ccccc3c2=O)cc1)N1CCN(c2ccccc2)CC1`, 17.4%; to `O=C1CSC(=S)N1c1cccc(O)c1`, 98.8% (active).
In the case of `CCOc1ccc(NC(=O)c2csc3c2CCCC3)cc1`, the inhibition was 70.2% (active).
Take `Oc1oc(-c2ccccc2)nc1C=Nc1cccc2ccccc12`: the inhibition is 32.5%.
For the compound `Cc1cccc(N2C(=O)CC(Sc3ccccc3C(=O)O)C2=O)c1` (centres undefined), the inhibition was 49.3%.
The value for `c1ccc2sc(Sc3ncnc4sccc34)nc2c1` was 44.6%; that for `COc1ccc(-c2nc(CCNC(=O)c3cccs3)cs2)cc1` was 54.7% (active); that for `CN(CC(=O)NC(=O)NCc1ccccc1)Cc1cccc(Cl)c1Cl` was 43.1%.
To `Oc1c(I)cc(Cl)c2cccnc12` belongs 97.2% (active); to `O=C1/C(=C\c2cccnc2)CN(Cc2ccccc2)C/C1=C\c1cccnc1`, 30.4%; to `COc1ccccc1N1CCN(CCCCCCOc2ccc(F)cc2)CC1`, 49.6%.
To `CCC(C)c1ccc(OCCn2ccnc2)cc1` (centres undefined) belongs 73.5% (active).
As for `Cc1c(C(=O)N2CCOCC2)[nH]c2ccc(OCc3ccccc3)cc12`, the inhibition was 42.6%.
The value for `COCCn1c(SCC(=O)NC(=O)NC(C)(C)C)nc2ccccc21` was 40.6%; that for `CC(C)CC(=O)/C(=C\c1ccc(Cl)cc1Cl)n1cncn1` was 101% (active).
To `Cc1cc(C)cc(NS(=O)(=O)c2ccc(NC(=S)NC(=O)c3ccc(Br)o3)cc2)c1` belongs 43.1%.
To `Nc1[nH]c(=O)ncc1F` belongs 81.2% (active); to `CC1CC(C)CN(S(=O)(=O)c2ccc(C(=O)NCc3ccc4c(c3)OCO4)cc2)C1` (centres undefined), 31.6%.
Regarding `Cn1ncc(S(=O)(=O)Cc2ccccc2)c(Cl)c1=O`, the inhibition was 39.1%.
In the case of `O=C1/C(=C/c2ccco2)Cc2ccccc21`, the inhibition was 48.4%.
As for `CN(c1ccccc1)c1ccc(/C=C/[N+](=O)[O-])cc1`, the inhibition was 96.7% (active).
To `Cc1ccc(NC(=O)Cn2cccc2)c(C)c1` belongs 28.5%; to `N#C/C(=C\c1ccc([N+](=O)[O-])o1)c1nc2ccccc2[nH]1`, 20.7%; to `CC1CCN(c2nc(CN3CCCCC3)nc3scc(-c4ccccc4)c23)CC1`, 65.8% (active).
To `Cc1ccc(NC(=O)/C=C\C(=O)NCC(=O)O)cc1C` belongs 39%; to `Cc1ccc2nc(N(CCCN(C)C)C(=O)c3sc4ccccc4c3Cl)sc2c1`, 31.8%; to `CCN(CCO)Cc1csc2ccc(Br)cc12`, 55.5% (active).
As for `COc1ccc(-c2nc(N)n(S(=O)(=O)c3ccc(C)cc3)n2)cc1`, the inhibition is 63.5% (active).
To `COc1ccc(N2CCN(CCNC(=O)Nc3ccc(Cl)cc3)CC2)cc1` belongs 39.5%; to `CN(Cc1ccccc1)C(=O)c1ccc([N+](=O)[O-])o1`, 41.7%.
Regarding `CCOC(=O)/C=C/C(=O)Nc1cccc([N+](=O)[O-])c1`, the inhibition is 55.5% (active).
With `Cc1sc(NC(=O)c2cc3ccccc3oc2=O)c(C(=O)OC(C)C)c1-c1ccccc1`, the inhibition is 36%.
In the case of `Cc1ccccc1N(CC(=O)N/N=C/c1ccccc1Cl)C(=O)c1ccccc1`, the inhibition was 35.8%.
Take `Nc1ccccc1-c1nc2ccccc2[nH]1`: the inhibition was 83% (active).
As for `CCn1nc(C)cc1Nc1ccccc1`, the inhibition is 32.9%.
To `CC(C)CC(=O)N1CCN(S(=O)(=O)c2ccccc2)CC1` belongs 35.2%; to `CCn1c(N2CCN(C(=O)C34CC5CC(CC(C5)C3)C4)CC2)nc2ccccc21`, 54.5% (active); to `CCOC(=O)c1sc(=S)n(-c2ccc(OC)cc2)c1C`, 48.9%.
Regarding `COc1ccccc1NC(=O)CCN1CCN(Cc2ccccc2)CC1`, the inhibition is 45.7%.
Turning to `O=C(OC1CCOC1=O)c1cc(-c2ccc(Br)cc2)nc2ccccc12` (centres undefined), the inhibition is 46.6%.
To `Cc1ccccc1OCCCSc1nc2ccccc2[nH]1` belongs 75% (active).
In the case of `CC(C)Oc1ccc(NC(=O)CCC(=O)O)cc1`, the inhibition was 28.5%.
To `COc1cccc(CN(C)CC(=O)Nc2cccc(S(N)(=O)=O)c2)c1OC` belongs 32.5%; to `Clc1ccc(OCCCNCc2ccccc2)c2ccccc12`, 53.2% (active); to `CCCCNC(=O)COC(=O)c1ccc(Cl)c(S(N)(=O)=O)c1`, 37.4%.
The value for `COc1ccc(C(CCNCc2ccccc2F)c2ccc(F)cc2)cc1` (centres undefined) was 45.1%; that for `O=C(CCl)Nc1cc(-c2ccccc2)nn1-c1ccccc1` was 78.5% (active).
To `CCCCNC(=O)Nc1nnc(-c2ccc(Cl)cc2)o1` belongs 54.4% (active); to `NCCS`, 58.8% (active).
Consider `COc1ccccc1CN(Cc1nc2ccccc2c(=O)[nH]1)C(=O)Nc1ccccc1`, for which the inhibition is 46.4%.
To `CC(C)Sc1nnc([C@H](Cc2ccccc2)NC(=O)OC(C)(C)C)o1` belongs 41.7%.
The value for `CN(C)CCCN(C(=O)c1ccc2c(c1)CCCC2)c1nc2ccc(F)cc2s1` was 61.3% (active).
`COc1ccc(OCC(O)Cn2c(=N)n(Cc3ccccc3)c3ccccc32)cc1` (centres undefined): the inhibition was 27.6%.
To `CCOC(=O)c1cc(-c2ccccc2)n(CC(=O)Nc2ccc(OC)c(OC)c2)c1C` belongs 37.5%; to `O=C(/C=C/c1ccccc1)N1CCC(c2ccccc2)C1` (centres undefined), 62.6% (active); to `COc1ccc(C2SCC(=O)N2CCCN(C)C)cc1` (centres undefined), 39.6%.
As for `O=C(NC(N1CCOCC1)C(Cl)(Cl)Cl)c1ccc(Br)cc1` (centres undefined), the inhibition is -14.2%.
As to `Cc1cc(C)cc(-n2nnc(C(=O)NCc3ccccc3)c2N)c1`, the inhibition was 53.6% (active).
To `NNC(=S)NCc1cccnc1` belongs 37.2%.
Consider `O=C(Nc1ccc(Nc2ccccc2)cc1)C(Cl)Cl`, for which the inhibition was 76.3% (active).
On to `CC(NC(=O)/C(C#N)=C/c1ccc([N+](=O)[O-])o1)c1ccccc1` (centres undefined), for which the inhibition was 36.7%.
Turning to `Cc1ccc(OCc2nc(-c3ccc(Cl)cc3)n[nH]2)cc1`, the inhibition is 78.2% (active).
For the compound `OC(CN1CCCCC1)Cn1c2ccc(Cl)cc2c2cc(Cl)ccc21` (centres undefined), the inhibition was 49%.
The value for `CCOC(=O)c1cc([N+](=O)[O-])c([N+](=O)[O-])cc1NC(C)=O` was 22.4%; that for `O=C1c2ccccc2C(=O)c2cc(NC(=O)C3CC3)ccc21` was 51.6% (active).
To `O=C(NN1C(=O)c2cc(Br)ccc2NC1c1cc(Br)cc(Br)c1O)c1ccncc1` (centres undefined) belongs 76.2% (active); to `OC(CNCCc1ccc(C(F)(F)F)cc1)COc1cccc2ccccc12` (centres undefined), 59.9% (active).
Take `O=C(c1ccc(Br)s1)N1CCN(C/C=C/c2ccccc2)CC1`: the inhibition is 55.4% (active).
To `O=C(CN1CCCCC1)Nc1cccc(Oc2ccccc2)c1` belongs 38.8%; to `CCC(=O)N(Cc1cc2c(C)ccc(C)c2[nH]c1=O)C1CCCCC1`, 36.8%; to `Cc1cc(C(C)(C)C)cc(C)c1S(=O)(=O)N1CC(=O)Nc2ccccc21`, 50.1% (active).
As for `Cc1c(NC(=O)c2cc3c(s2)-c2ccccc2OC3)cccc1[N+](=O)[O-]`, the inhibition is 72% (active).
To `Cc1ccc(CN2CCN(/N=C/c3cccs3)CC2)cc1` belongs 28.2%.
To `O=C(c1ccco1)N1CCN(Cc2cn[nH]c2-c2cccc3ccccc23)CC1` belongs 26%; to `CCN(CC)c1ccc(N=Cc2ccc([N+](=O)[O-])o2)cc1`, 69.8% (active); to `COc1ccc(C(C)C)cc1S(=O)(=O)n1cnc(C)c1`, 42.7%.
Consider `O=S(=O)(NC1CCCCC1)c1ccc(F)c2ccccc12`, for which the inhibition was 57.7% (active).
To `CC(C)C(=O)N(Cc1ccccc1)c1ccccn1` belongs 21.7%.
For `CCCc1cc(C(=O)Nc2ccc(F)cc2F)no1`, the inhibition was 46.5%.
To `Cc1ccc(C(=O)NCc2ccco2)cc1S(=O)(=O)Nc1cccc(Cl)c1` belongs 38.6%; to `Cc1ccc(NC(=O)CN(C)C(=O)COc2cccc3cccnc23)cc1`, 21.4%.
As to `Cc1ccc(C(=O)CCC(=O)O)cc1`, the inhibition is 26.7%.
The value for `O=S(=O)(Nc1ccc(-n2cccc2)cc1)c1ccc(Cl)cc1Cl` was 37.6%.
